We go through six molecules from PubChem BioAssay (Tox21).

Assay [1] is described as follows: qHTS assay to identify small molecule agonists of the hypoxia (HIF-1) signaling pathway - cell viability counter screen (AID 1224844; calls by dose curve; further: nearly all actives have a fitted effect of over 50% in size). In short, it runs like this:
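HRE-bla ME-180 cells in medium with 0.5% dialyzed FBS were preincubated 5 hrs at 37C, exposed to compounds for 17 hrs, then viability was read as CellTiter-Glo luminescence after 30 min at room temperature, in the reporter wells.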

Assay [2] can be described thus: qHTS assay to identify small molecule agonists of H2AX (AID 1224845; active means well fitted activation curve with a large enough effect in the signal ratio in the repeat runs, not every such curve was filed as active; the % refers to the signal ratio). In short, it runs like this: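 Wild-type CHO-K1 cells plated overnight, then exposed 3 hr at 37C to compounds at 15 concentrations (0.76% DMSO). Lysed, then HTRF anti-pH2AX(S139)-cryptate/anti-H2AX-d2 detection after 24 hr at room temperature; emissions 665 and 620 nm.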
(qHTS replaces the single test concentration by a dilution series.)

Assay [3] can be described thus: qHTS assay to identify small molecule agonists of the hypoxia (HIF-1) signaling pathway (AID 1224846; active means well fitted activation curve with a large enough effect in the signal ratio in the repeat runs, not every such curve was filed as active; the % refers to the signal ratio). In short, it runs like this:
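HRE-bla ME-180 cells (beta-lactamase reporter under hypoxia response element) were plated at 2,000 cells/well in medium with 0.5% dialyzed FBS, rested 5 hrs, then given compounds in DMSO for 17 hrs at 37C, 5% CO2. Reporter induction was read with CCF4-AM FRET substrate.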

Assay [4] in a line: qHTS assay to identify small molecule agonists of H2AX - cell viability counter screen (AID 1224847; calls by dose curve; further: top concentration of the series differs between compounds; nearly all actives have a fitted effect of over 30% in size). In short, it runs like this: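 After overnight plating of 1000 CHO-K1 cells per well, a 15-concentration compound series was applied for 3 hr at 37C. Luminescence from CellTiter-Glo, read following 30 min at room temperature, reflected cell viability.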
A short description of assay [5]: qHTS assay to identify small molecule antagonists of the estrogen related receptor (ERR) signaling pathway from Tox21 library (AID 1224848). Further: nearly all actives have a fitted effect of over 50% in size. Further: potency means the concentration at half of the fitted maximal effect. In short, it runs like this:
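Cells: ERR line, 2,000/well; 6 h preincubation 37 C/5% CO2. Cpd in DMSO via pin tool; 18 h, 37 C. ONE-Glo, 30 min RT, luminescence.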

The nature of assay [6]: qHTS assay to identify small molecule agonists of the estrogen related receptor (ERR) signaling pathway from Tox21 library (AID 1224849; calls by dose curve; further: nearly all actives have a fitted effect of over 15% in size). The conditions noted are these: ERR reporter cell line, ONE-Glo luciferase, 18 h. In short, it runs like this: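 ERR reporter cell line (NTP) seeded, rested 6 h at 37 C/5% CO2, then pinned with Tox21 compounds in DMSO. After 18 h at 37 C, ONE-Glo luciferase luminescence was read following 30 min at room temperature.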

Assay [7] in a line: qHTS RealTime-Glo MT Cell Viability Assay in HepG2 cells - 24 hour (AID 1224867). Further: nearly all actives have a fitted effect of over 50% in size. In short, it runs like this:
(§1)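 Cells + NanoLuc/prosubstrate dispensed (600 cells/well) → 5 h at 37 C/5% CO2 → compounds in DMSO transferred → 40 h incubation at 37 C, luminescence read at 0, 8, 16, 24, 32, 40 h.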

The nature of assay [8]: qHTS RealTime-Glo MT Cell Viability Assay in HEK293 cells - 32 hour (AID 1224868). Further: top concentration of the series differs between compounds; nearly all actives have a fitted effect of over 50% in size. In short, it runs like this:
(§2)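 Tox21 10K qHTS, HEK293, 600 cells/well, RealTime-Glo reagent co-dispensed with cells; 5 h preincubation, compound by pintool, 37 C, luminescence at 0–40 h.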

A short description of assay [9]: A CellTox Green Cytotoxicity Assay to monitor cytotoxicity in HEK293 cells - 0 hour (AID 1224869). Further: nearly all actives have a fitted effect of over 50% in size. In short, it runs like this: (§3)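 HEK293 cells premixed with CellTox Green dye were seeded at 600 cells/well and left 5 h at 37 C/5% CO2 before pin transfer of 23 nL compound in DMSO. Fluorescence from dye bound to dead-cell DNA was read during 40 h treatment.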
The nature of assay [10]: qHTS RealTime-Glo MT Cell Viability Assay in HepG2 cells - 40 hour (AID 1224870). Further: nearly all actives have a fitted effect of over 50% in size. In short, it runs like this: (§4)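 HepG2 cells mixed with RealTime-Glo MT reagents (NanoLuc plus cell-permeant prosubstrate) were seeded at 600 cells/well, incubated 5 h at 37 C/5% CO2, then pinned with compounds in DMSO; nonlytic luminescence tracked viability during 40 h treatment.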
Assay [11] in a line: A CellTox Green Cytotoxicity Assay to monitor cytotoxicity in HEK293 cells - 40 hour (AID 1224871). Further: nearly all actives have a fitted effect of over 45% in size. In short, it runs like this:
as §3

Assay [12] in a line: qHTS RealTime-Glo MT Cell Viability Assay in HEK293 cells - 16 hour (AID 1224872). In short, it runs like this: as §2
Assay [13] is described as follows: qHTS RealTime-Glo MT Cell Viability Assay in HepG2 cells - 8 hour (AID 1224873). Further: nearly all actives have a fitted effect of over 55% in size. In short, it runs like this: as §4
A short description of assay [14]: qHTS RealTime-Glo MT Cell Viability Assay in HEK293 cells - 40 hour (AID 1224874). Further: nearly all actives have a fitted effect of over 50% in size. The conditions noted are these: RealTime-Glo luminescence; max response: stronger effect = lower value. In short, it runs like this:
(§5)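 HEK293 cells mixed with RealTime-Glo reagents (NanoLuc plus cell-permeant prosubstrate) at 600 cells/well, preincubated 5 h at 37 C/5% CO2, then given 23 nL compound in DMSO. Nonlytic luminescence from viable cells was read at 0, 8, 16, 24, 32 and 40 h.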

Assay [15] in a line: A CellTox Green Cytotoxicity Assay to monitor cytotoxicity in HepG2 cells - 16 hour (AID 1224876). Further: nearly all actives have a fitted effect of over 45% in size. In short, it runs like this: (§6)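 HepG2 cells were seeded together with the CellTox Green dye at 600 cells/well, left 5 h at 37 C/5% CO2, then given compounds in DMSO. Fluorescence from dye bound to dead-cell DNA was read repeatedly over 40 h of treatment at 37 C.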
Assay [16] in a line: qHTS RealTime-Glo MT Cell Viability Assay in HepG2 cells - 32 hour (AID 1224877). Further: nearly all actives have a fitted effect of over 55% in size. In short, it runs like this:
as §1

The nature of assay [17]: A CellTox Green Cytotoxicity Assay to monitor cytotoxicity in HepG2 cells - 24 hour (AID 1224878). Further: nearly all actives have a fitted effect of over 45% in size. In short, it runs like this:
as §6

Assay [18] in a line: A CellTox Green Cytotoxicity Assay to monitor cytotoxicity in HepG2 cells - 40 hour (AID 1224879). Further: nearly all actives have a fitted effect of over 40% in size. In short, it runs like this: as §6
The nature of assay [19]: qHTS RealTime-Glo MT Cell Viability Assay in HEK293 cells - 0 hour (AID 1224880). Further: top concentration of the series differs between compounds; nearly all actives have a fitted effect of over 45% in size. In short, it runs like this:
as §5

Assay [20] can be described thus: A CellTox Green Cytotoxicity Assay to monitor cytotoxicity in HEK293 cells - 24 hour (AID 1224875). Further: nearly all actives have a fitted effect of over 45% in size. In short, it runs like this:
as §3

The structures appear in SMILES notation. Where “and” joins values, the source holds several entries; their conditions need not be identical. Equal entries are not always repeated. Inconclusive results are not listed. Some structures have more than one record in an assay (separate samples or runs), and their calls can disagree. Calls of active or inactive are those of the source. Unless noted, the call rests on the fitted dose curve; in most records, active means well fitted curve in the direction sought with a large enough effect in the repeat runs; inconclusive means weak or mixed curves; inactive means no such curve, though single readings can be large; an effect the other way counts as inactive or inconclusive.
On the % scale 0 is the no-effect control and ±100 the full control effect.

With `CCCCC(CC)COC(=O)Cl` (stereo not given), the Potency entry in assay [1], in assay [2], in assay [4], in assay [5], in assay [7] and in assay [8] was “inactive” in each case. Also, the Potency result in [9], in [10], in [11], in [12], in assay [13] and in [15] was “inactive” throughout. Besides, the Potency entry in assay [16], in assay [17], in assay [18] and in assay [19] was “inactive” each time. Also, in assay [3], the call was inactive. Besides, the activity change, positive = activation in assay [6] (at 92.4 µM (top of the series)) was 0.183% (inactive) and -0.549% (inactive). Further, the max response in [14] is 2.04% (inactive).

Consider `CCCCN(CC)c1c([N+](=O)[O-])cc(C(F)(F)F)cc1[N+](=O)[O-]`, for which the Potency entry in assay [1], in assay [2], in assay [5], in assay [7], in [8] and in assay [9] was “inactive” in each case. In addition, the Potency result in [11], in assay [12], in assay [13], in assay [20], in assay [15] and in [16] was “inactive” in each case. Also, the Potency entry in assay [17], in [18] and in [19] was “inactive” throughout. In addition, the outcome in assay [3] was inactive. The activity change, positive = activation in assay [6] (at 92.4 µM (top of the series)) is -0.494% (inactive) and 5.99% (inactive). In [14], the max response was -1.03% (inactive) and 20.2% (inactive).

For the molecule `CCCCCCCCOC(=O)c1ccccc1C(=O)OCCCCCCCC`, the Potency result in [1], in assay [2], in [4], in assay [7], in [8] and in [11] was “inactive” throughout. In addition, the Potency result in [12], in [13], in assay [15], in assay [16], in [17] and in assay [18] was “inactive” throughout. In addition, the Potency result in [19] was “inactive”. In addition, the result in assay [3] was inactive. The max response in assay [14] is 2.33% (inactive) and -2.33% (inactive).

Consider `CCOP(=S)(OCC)O/N=C(\C#N)c1ccccc1`, for which the Potency result in assay [1], in [2], in [4], in assay [5], in assay [7] and in assay [8] was “inactive” each time. Further, the Potency entry in assay [11], in [12], in [13], in [20], in assay [15] and in assay [16] was “inactive” each time. In addition, the Potency result in assay [18] and in assay [19] was “inactive” in each case. Moreover, in [3], the molecule was classed as inactive. Besides, the activity change, positive = activation in [6] (at 42.5 µM (top of the series)) is 3.78% (inactive); in [6] (at 92.4 µM (top of the series)), 4.34% (inactive). In addition, the max response in assay [14] was 6.15% (inactive) and 1.47% (inactive).

As to `CCOc1cc(Oc2ccc(C(F)(F)F)cc2Cl)ccc1[N+](=O)[O-]`, the Potency entry in assay [1], in [2], in [4], in assay [7], in assay [9] and in [10] was “inactive” each time. For the same molecule, the Potency result in assay [11], in [13], in [15], in assay [16], in [18] and in assay [19] was “inactive” in each case. Moreover, the call in [3] was inactive. Besides, the activity change, positive = activation in [6] (at 92.4 µM (top of the series)) was -29.7% (inactive) and -19.5% (inactive). For the same molecule, in assay [14], the max response was -24.7% (inactive).

Consider `C[C@]12CCC(=O)C(O)=C1CC[C@@H]1[C@@H]2CC[C@]2(C)C(=O)CC[C@@H]12`, for which the Potency result in assay [1], in assay [2], in assay [4], in [7], in [8] and in assay [9] was “inactive” each time. Moreover, the Potency entry in [11], in [12], in assay [13], in assay [20], in [15] and in assay [16] was “inactive” throughout. Also, the Potency result in [17], in assay [18] and in assay [19] was “inactive” in each case. The outcome in [3] was inactive. For the same molecule, in assay [5], the Potency is 54.5 µM (active) and inactive. In addition, the figures for the activity change, positive = activation in [6] (at 42.5 µM (top of the series)) and in assay [6] (at 92.4 µM (top of the series)) were -8.87% (inactive) and -37.5% (inactive), respectively. For the same molecule, the max response in assay [14] was -15.6% (inactive).
